# Laboratory results reported in PubChem BioAssay AID686978 (National Center for Advancing Translational Sciences (NCATS), 2013).
# Where “and” joins values, the source holds several entries; their conditions need not be identical. Equal values may be shown once. About 64,000 (15%) of roughly 420,000 compounds were called active. Inconclusive results (about 27%) are left out. This excerpt belongs to a sample that is enriched for actives. A number with no mark means an inactive call. Calls come from the whole dose curve; as a rule, active = well fitted inhibition curve with a large enough effect; inconclusive = small, poorly fitted or top-dose-only effect; inactive = flat fitted curve, though single readings scatter.
# Assay: qHTS for Inhibitors of human tyrosyl-DNA phosphodiesterase 1 (TDP1): qHTS in cells in absence of CPT; note: nearly all actives have a fitted effect of over 55% in size
# Details: DT40 Tdp1-/- hTDP1 cells, no CPT, ATP luminescence, 48 h; series mostly up to 46.2 µM; activity change, negative = growth inhibition: at the top concentration
# Summary of the method: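 Chicken DT40 Tdp1-/- cells stably complemented with human TDP1 were seeded at 400 cells/well with DMSO in place of 20 nM camptothecin. After compound pinning, cells grew at least 48 hr at 37 °C; viability read by CellTiter-Glo luminescence.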
# % is set by controls: 0 for no effect and ±100 for the full control effect; potency is the fitted concentration of half-maximal effect.
Structure (SMILES),"activity change, negative = growth inhibition",Potency
c1ccc(CC2CCCCN2)cc1 (centres undefined),3.83%,
O=c1[nH]c(=O)n(Cc2ccccc2)c(O)c1/C=N/Nc1c(F)c(F)c(F)c(F)c1F,0.453%,
N#Cc1ccc(Cn2cc(C(=O)c3ccco3)c3ccccc32)cc1,,23.1 µM (active)
CCOC(=O)CNC(=O)N1Cc2cc(N3CCCCC3)ccc2-n2nncc2C1,-1.8%,
COc1ccc(CCn2c(O)c(C=NC3CC3)c(=O)[nH]c2=O)cc1OC,-12.4%,
COc1cccc(-c2nc3ccc(N4CCN(C)CC4)cc3[nH]2)c1,-7.07%,
COc1ccccc1-n1c(O)c(C=NC2CC2)c(=O)[nH]c1=O,5.7%,
O=C(Nc1cccc2ccccc12)N1CCC2(CC1)OCCO2,-2.38%,
Cn1c(O)c(C=Nc2ccc3c(c2)CCC3)c(=O)n(C)c1=O,-14.2%,
O=c1c2ccccc2nc(/C=C/c2ccc(F)cc2)n1-c1ccccc1O,,16.4 µM (active)
Cc1nc2ccc(N3CCN(C)CC3)cc2nc1C,4.91%,
O=c1c2ccccc2nc(-c2ccc(Cl)cc2Cl)n1-c1ccncc1,-23.2%,
Cn1cc(/C=C/c2nc3ccccc3c(=O)n2-c2ccccc2)c2ccccc21,,8.2 µM (active)
NC(=O)Cn1cc(C(=O)c2ccccc2F)c2ccccc21,-2.85%,
Cc1cc(C)c2c(c1)NP(=S)(c1ccccc1)N2 (centres undefined),-28.8%,
CC(C)c1ccc(OCC(=O)N2CCCN(C)CC2)cc1,4.45%,
CCN1CCN(Cc2cc(OC)c3c(c2)OCO3)CC1,1.57%,

Structure (SMILES),"activity change, negative = growth inhibition",Potency
CC(C)CN1CCN(Cc2ccccc2C(F)(F)F)CC1CCO (centres undefined),3.04%,
O=c1c2ccccc2nc(CBr)n1-c1ccc(Cl)cc1,-21.6%,
O=C1C2CCN(CC2)C1(CO)CO,,5.96 µM (active) and 4.61 µM (active)
CN1CCN(c2cc(N3CCNCC3)ccc2[N+](=O)[O-])CC1,,7.31 µM (active)
COc1ccc2c(c1)NP(=S)(c1ccccc1)N2 (centres undefined),,16.4 µM (active)
Cc1nc2ccccc2c(=O)n1-c1ccc(Cl)cc1Cl,,23.1 µM (active)
COc1cccc(N2C(=O)NC(=O)/C(=C\c3cn(C)c4ccccc34)C2=O)c1,-23%,
COc1cccc(C(=O)N2C[C@H]3C[C@@H](C2)c2cccc(=O)n2C3)c1,9.44%,
O=C(CN1CCCCC1)Nc1ccc(Br)cc1C(=O)c1ccccc1Cl,-17.6%,
Cn1c(O)c(C(=Nc2ccc(F)cc2)c2ccccc2)c(=O)n(C)c1=O,,9.2 µM (active)
O=S(=O)(O)C(F)(F)C(F)(F)C(F)(F)C(F)(F)F,-14.9% [at 92.5 µM],
CCCC(C)n1[nH]c(=O)c2c1NC(=O)CSC2c1ccc(OC)c(OC)c1 (centres undefined),-16.4%,
Cc1ccc(OC(=O)N(C)C[C@@H]2OCc3cnnn3CCCC(=O)N([C@H](C)CO)C[C@@H]2C)cc1,-20.5%,
C1CC[C@H]([C@@]23C[C@H](C[C@H]4CCCN[C@H]42)[C@@H]2CCCCN2C3)NC1,-7.17% [at 9.04 µM],
N#Cc1c(Cl)c(Cl)c(Cl)c(C#N)c1Cl,,25.1 nM (active) and 517 nM (active)
CC(=NC1CCN(Cc2ccccc2)CC1)c1c(O)n(C)c(=O)n(C)c1=O,-7.85%,
Cc1cc(=O)oc2c(C)c(OCC(=O)N3CCN(Cc4ccc5c(c4)OCO5)CC3)ccc12,-15.8%,
